Measurements from ChEMBL document CHEMBL3988442, “University of Dundee, Small-Polar-MMV Screening Library” (2021).

Biological target: T1, Methionyl-tRNA synthetase, putative (Leishmania donovani (strain BPK282A1)) (UniProt E9BF75)
T1 sequence (whole entry): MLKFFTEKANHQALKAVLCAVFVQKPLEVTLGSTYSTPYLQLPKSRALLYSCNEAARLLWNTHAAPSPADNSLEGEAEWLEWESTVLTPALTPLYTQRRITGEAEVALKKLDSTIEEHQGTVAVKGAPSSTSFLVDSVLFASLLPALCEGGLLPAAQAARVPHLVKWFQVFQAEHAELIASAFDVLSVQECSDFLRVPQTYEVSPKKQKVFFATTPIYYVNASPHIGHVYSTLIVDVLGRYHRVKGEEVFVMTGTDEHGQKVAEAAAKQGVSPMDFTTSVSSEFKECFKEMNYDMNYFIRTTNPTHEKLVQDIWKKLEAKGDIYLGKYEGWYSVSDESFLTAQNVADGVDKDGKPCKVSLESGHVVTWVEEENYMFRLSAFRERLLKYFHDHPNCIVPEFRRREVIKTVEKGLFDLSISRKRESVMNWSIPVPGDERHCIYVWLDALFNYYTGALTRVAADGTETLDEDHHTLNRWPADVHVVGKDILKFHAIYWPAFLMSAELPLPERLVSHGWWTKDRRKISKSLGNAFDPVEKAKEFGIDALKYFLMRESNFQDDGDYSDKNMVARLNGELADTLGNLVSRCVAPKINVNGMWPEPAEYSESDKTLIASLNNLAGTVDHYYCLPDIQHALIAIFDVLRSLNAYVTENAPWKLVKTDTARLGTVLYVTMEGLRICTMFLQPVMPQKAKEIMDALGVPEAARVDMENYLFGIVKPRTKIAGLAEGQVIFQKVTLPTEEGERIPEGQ
Test: Leishmania donovani Methionine tRNA synthetase (LdMetRS):v7. Dose response assay
Assay type: functional
Design: conc 80 nM, time 150 minutes

Work on `CS(=O)(=O)N1CCN(c2ccc3ccc(C(=O)NCCN4CCc5ccccc5C4)cn23)CC1` yielded a PXC50 (BOTTOM 9.287524867, HILLSLOPE 2.626114762, MAX_EFFECT 78.976234, TOP 76.44379257) of 4.95 and a PXC50 (BOTTOM -0.296501823, HILLSLOPE 1.63582329, MAX_EFFECT 73.68421053, TOP 78.31707036) of 5.09.

With `Clc1cc(Cl)cc(NCc2ncc[nH]2)c1` the PXC50 (BOTTOM -1.539697056, HILLSLOPE 1.029999783, MAX_EFFECT 60.61185468, TOP 100.0) was 2.93.

Compound `O=c1cc(NCCCNCc2cc(C(F)(F)F)cs2)[nH]c2ccccc12` has a PXC50 (BOTTOM -2.424501326, HILLSLOPE 1.220462925, MAX_EFFECT 102.3310023, TOP 102.5192077) of 5.71 and a PXC50 (BOTTOM -3.989177117, HILLSLOPE 1.235768434, MAX_EFFECT 100.0, TOP 101.1477832) of 5.75.

`c1ccc(-c2nc(-n3cnnc3)c3ccccc3n2)cc1` gave a PXC50 (MAX_EFFECT 0.740740741) of less than 4.

Compound `NS(=O)(=O)c1cccnc1Nc1ccc(F)cc1` has a PXC50 (MAX_EFFECT 1.518026565) of less than 4.

Compound `COc1cccc(NC(=O)Nc2ccccc2OC)c1` has a PXC50 (MAX_EFFECT 2.056074766) of less than 4.

With `CS(=O)(=O)Nc1cccc2c(=O)cc(C(=O)NCC3(O)CCCCC3)oc12` the PXC50 (MAX_EFFECT 2.53968254) was less than 4 and the PXC50 (MAX_EFFECT 4.743083004) was less than 4.

`COC(=O)c1ccc(OC)c(NC(=O)N2CCOc3ccccc32)c1` was tested, and the PXC50 (MAX_EFFECT 3.018867925) was less than 4.

`C[C@@H](CO)Nc1ccnc(Cl)n1` gave a PXC50 (MAX_EFFECT 3.177570093) of less than 4.

Work on `COc1cccc(-c2cc(C(F)(F)F)nc(N(C)C)n2)c1` yielded a PXC50 (MAX_EFFECT 5.18134715) of less than 4 and a PXC50 (MAX_EFFECT 6.914893617) of less than 4.

Work on `CNC(=O)CN(C)c1nc(C)nc2sc3c(c12)CCC3` yielded a PXC50 (MAX_EFFECT 5.291005291) of less than 4 and a PXC50 (MAX_EFFECT 6.4) of less than 4.

Compound `O=C(NCC1CCCCC1)c1cc(=O)c2cc(F)cc(O)c2o1` has a PXC50 (MAX_EFFECT 5.56621881) of less than 4 and a PXC50 (MAX_EFFECT 11.64274322) of less than 4.

`Nc1noc2ccc(-c3cnc4ccc(NCCN5CCS(=O)(=O)CC5)nn34)cc12` gave a PXC50 (MAX_EFFECT 6.106870229) of less than 4 and a PXC50 (MAX_EFFECT 10.52631579) of less than 4.

For `COc1ccccc1NC(=O)Nc1ccn(C)n1`, the PXC50 (MAX_EFFECT 6.168224299) was less than 4.

Compound `Cc1nc(NCCCS(N)(=O)=O)c2c(-c3cccs3)csc2n1` has a PXC50 (MAX_EFFECT 6.297229219) of less than 4 and a PXC50 (MAX_EFFECT 6.870229008) of less than 4.

`CC(C)C[C@H](N)COc1ccc(Cl)cc1C(=O)c1ccccc1` gave a PXC50 (MAX_EFFECT 7.036247335) of less than 4 and a PXC50 (MAX_EFFECT 9.316770186) of less than 4.

Compound `CNC(=O)CNc1nc(CN2CCCCC2)nc2sc3c(c12)CCC3` has a PXC50 (MAX_EFFECT 7.304785894) of less than 4 and a PXC50 (MAX_EFFECT 12.46819338) of less than 4.

`Cc1c(-c2cc(C(F)(F)F)nc(N3CCC(N)CC3)n2)cnn1C` showed a PXC50 (MAX_EFFECT 7.485604607) of less than 4 and a PXC50 (MAX_EFFECT 8.133971292) of less than 4.

With `CNC(=O)CNc1nc(C)nc2sc3c(c12)CCC3` the PXC50 (MAX_EFFECT 7.888040712) was less than 4 and the PXC50 (MAX_EFFECT 9.319899244) was less than 4.

Compound `COC(=O)c1sc2nc(C)nc(N(C)Cc3cc(C)on3)c2c1C` has a PXC50 (MAX_EFFECT 8.556149733) of less than 4 and a PXC50 (MAX_EFFECT 12.02185792) of less than 4.

Work on `COC(=O)c1sc2nc(C)nc(NCc3cccnc3)c2c1C` yielded a PXC50 (MAX_EFFECT 10.38251366) of less than 4 and a PXC50 (MAX_EFFECT 11.22994652) of less than 4.

For `COc1cc(NC(=O)c2cccs2)c2ncccc2c1`, the PXC50 (MAX_EFFECT 11.11111111) was less than 4.

For `CN1CCN(c2ccc3ccc(C(=O)N4CCCCO4)cn23)CC1`, the PXC50 (MAX_EFFECT 12.20657277) was less than 4 and the PXC50 (MAX_EFFECT 19.44444444) was less than 4.

`Nc1noc2ccc(-c3cnc4ccc(N5CCOCC5)nn34)cc12` was tested, and the PXC50 (MAX_EFFECT 12.21374046) was less than 4 and the PXC50 (MAX_EFFECT 20.61403509) was less than 4.

`Nc1noc2ccc(-c3cnc4ccc(NCCn5cccn5)nn34)cc12` was tested, and the PXC50 (MAX_EFFECT 13.59649123) was less than 4 and the PXC50 (MAX_EFFECT 13.74045802) was less than 4.

For `COc1ccc(-c2cc(C(F)(F)F)nc(N3CCN(C)CC3)n2)cc1`, the PXC50 (MAX_EFFECT 16.41414141) was less than 4 and the PXC50 (MAX_EFFECT 20.40816327) was less than 4.

In the case of `CCNC(=O)c1ccc2ccc(N(CC)CC)n2c1`, the PXC50 (MAX_EFFECT 16.85185185) was less than 4 and the PXC50 (MAX_EFFECT 25.35211268) was less than 4.

Work on `CCNc1nc(CN2CCCCC2)nc2scc(-c3ccccc3)c12` yielded a PXC50 (MAX_EFFECT 17.42424242) of less than 4 and a PXC50 (MAX_EFFECT 18.36734694) of less than 4.

For `Cc1nc(N2CCN(c3ncccn3)CC2)c2c3c(sc2n1)CCCC3`, the PXC50 (MAX_EFFECT 19.78609626) was less than 4 and the PXC50 (MAX_EFFECT 20.21857923) was less than 4.

`Cc1sc2nc(CCN)nc(N3CC(N4CCCCC4)C3)c2c1C` gave a PXC50 (MAX_EFFECT 21.14882507) of less than 4 and a PXC50 (MAX_EFFECT 25.06527415) of less than 4.

`Nc1noc2ccc(-c3cnc4ccc(NC5CC5)nn34)cc12` was tested, and the PXC50 (MAX_EFFECT 22.39185751) was less than 4 and the PXC50 (MAX_EFFECT 25.87719298) was less than 4.

For `Cc1nc(N2CCN(c3cnccn3)CC2)c2c3c(sc2n1)CCCC3`, the PXC50 (MAX_EFFECT 22.45989305) was less than 4 and the PXC50 (MAX_EFFECT 25.13661202) was less than 4.

`CN(CCO)c1nc(-c2ccsc2)nc2sc3c(c12)CCCC3` showed a PXC50 (MAX_EFFECT 26.13333333) of less than 4 and a PXC50 (MAX_EFFECT 28.04232804) of less than 4.
